From PubChem BioAssay (Tox21)
Inconclusive results are not listed. Activity calls are given as the source filed them. Unless noted, the call rests on the fitted dose curve; in most records, active means well fitted curve in the direction sought with a large enough effect in the repeat runs; inconclusive means weak or mixed curves; inactive means no such curve, though single readings can be large; an effect the other way counts as inactive or inconclusive.

Experiments:
[1] = qHTS RealTime-Glo MT Cell Viability Assay in HepG2 cells - 16 hour (AID 1224885); conditions: RealTime-Glo luminescence; series mostly up to 76.8 µM; further: nearly all actives have a fitted effect of over 50% in size; further: potency means the concentration at half of the fitted maximal effect
How it was run: (§1)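 Luminescence read-out: viable HepG2 cells reduce a prosubstrate to a NanoLuc substrate, giving a signal proportional to live cell number. Reads taken at 0, 8, 16, 24, 32 and 40 h of compound exposure at 37 C.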

[2] = qHTS RealTime-Glo MT Cell Viability Assay in HEK293 cells - 24 hour (AID 1224886); conditions: RealTime-Glo luminescence; series mostly up to 76.8 µM; further: nearly all actives have a fitted effect of over 50% in size; further: potency means the concentration at half of the fitted maximal effect
How it was run: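 Nonlytic real-time viability readout: viable cells convert prosubstrate to NanoLuc substrate, giving luminescence proportional to live cell number. HEK293, 600 cells/well, compound added after 5 h, continuous culture at 37 C.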

[3] = qHTS RealTime-Glo MT Cell Viability Assay in HEK293 cells - 8 hour (AID 1224887); conditions: RealTime-Glo luminescence; series mostly up to 76.8 µM; further: nearly all actives have a fitted effect of over 50% in size; further: potency means the concentration at half of the fitted maximal effect
How it was run: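 Cells were seeded together with NanoLuc luciferase and a prosubstrate that viable cells reduce to a luciferase substrate. After a 5 h incubation at 37 C/5% CO2, compounds were added and luminescence was measured repeatedly during 40 h of treatment.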

[4] = A CellTox Green Cytotoxicity Assay to monitor cytotoxicity in HEK293 cells - 16 hour (AID 1224888); conditions: CellTox Green fluorescence; series mostly up to 76.8 µM; further: nearly all actives have a fitted effect of over 35% in size; further: potency means the concentration at half of the fitted maximal effect
How it was run: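 Nonlytic real-time cytotoxicity: HEK293 + CellTox Green reagent plated, 5 h preincubation, pintool compound addition (23 nL in DMSO), 37 C for 40 h, fluorescence measured at successive time points.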

[5] = qHTS RealTime-Glo MT Cell Viability Assay in HepG2 cells - 0 hour (AID 1224889); conditions: RealTime-Glo luminescence; series mostly up to 76.8 µM; further: nearly all actives have a fitted effect of over 50% in size
How it was run: as §1

[6] = A CellTox Green Cytotoxicity Assay to monitor cytotoxicity in HepG2 cells - 8 hour (AID 1224890); conditions: CellTox Green fluorescence; series mostly up to 76.8 µM; further: nearly all actives have a fitted effect of over 45% in size; further: potency means the concentration at half of the fitted maximal effect
How it was run: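 Read-out is fluorescence of a cyanine dye excluded from live cells that stains DNA of dead HepG2 cells, with signal proportional to cytotoxicity. Plates were read at 0, 8, 16, 24, 32 and 40 h after compound addition.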

[7] = qHTS assay to identify small molecule antagonists of the androgen receptor (AR) signaling pathway using the MDA cell line in the presence of 0.5 nM R1881 - cell viability counter screen (AID 1259242); conditions: MDA-kb2 viability, CellTiter-Fluor protease fluorescence, 16 h; series mostly up to 92.4 µM; further: nearly all actives have a fitted effect of over 45% in size; further: potency means the concentration at half of the fitted maximal effect
How it was run: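 Counter screen for cytotoxicity run in the same wells as the AR antagonist reporter screen: MDA-kb2 cells were treated 16 hr with test compounds and 0.5 nM R1881, then live-cell protease activity was measured by fluorescence.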

[8] = qHTS assay to identify small molecule HDAC inhibitors - cell viability counter screen (AID 1259365); conditions: HCT-116 viability, CellTiter-Glo ATP luminescence, 2 h; series mostly up to 92.4 µM; further: nearly all actives have a fitted effect of over 50% in size
How it was run: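 Luminescence from CellTiter-Glo, developed 30min at room temperature, reports viability of wild-type HCT-116 cells treated 2hr with compounds at 37 C and 5% CO2 after overnight plating.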

[9] = qHTS assay to identify small molecule antagonists of the sonic hedgehog signaling (Shh) pathway - cell viability counter screen (AID 1259367); conditions: NIH/3T3 Gli1-Luc viability, CellTiter-Fluor, 24 h; series mostly up to 92.4 µM; further: nearly all actives have a fitted effect of over 55% in size; further: potency means the concentration at half of the fitted maximal effect
How it was run: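 Using CellTiter-Fluor, viability of Gli1-Luc reporter 3T3 cells is read by fluorescence in the wells used for the Shh luciferase assay. Treatment lasts 23 hr with conditioned medium, then reagent 1 hr at 37C.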

[10] = qHTS assay to identify small molecule agonists of the sonic hedgehog signaling (Shh) pathway (AID 1259368; calls by dose curve;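 further: NIH/3T3-derived 3T3Gli1-Luc cells carrying a stable Gli1-driven firefly luciferase reporter; nearly all actives have a fitted effect of over 15% in size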); conditions: NIH/3T3 Gli1-Luc reporter, luciferase, 24 h; series mostly up to 92.4 µM
How it was run: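 3T3Gli1-Luc (NIH/3T3 clone, stable Gli1-Luc); 4 hr pre-incubation, then cpd in DMSO 24 hr, 37 C/5% CO2; luciferase reagent 30 min RT; luminescence.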

[11] = qHTS assay to identify small molecule antagonists of the sonic hedgehog signaling (Shh) pathway (AID 1259369; calls by dose curve; further: nearly all actives have a fitted effect of over 45% in size; further: potency means the concentration at half of the fitted maximal effect); conditions: NIH/3T3 Gli1-Luc reporter, Shh antagonist, luminescence 24 h; series mostly up to 92.4 µM
How it was run: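 3T3Gli1-Luc, conditioned-medium-stimulated, 24hr cpd, 37C/5% CO2; Gli1-driven firefly Luc luminescence after 30min RT with luciferase reagent. Cells plated 4hr before cpd.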

[12] = target: Estrogen receptor beta (Homo sapiens) (UniProt Q92731); experiment: qHTS assay to identify small molecule agonists of the estrogen receptor beta (ER-beta) signaling pathway (AID 1259377; active means well fitted activation curve with a large enough effect in the signal ratio in the repeat runs, not every such curve was filed as active; the % refers to the signal ratio); conditions: ER-beta-UAS-bla HEK293T, beta-lactamase FRET ratio, 16 h; series mostly up to 92.4 µM
How it was run: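 HEK293T ER-beta-UAS-bla; 2% charcoal-stripped FBS; cells pre-incubated 6 hr, compound 16 hr, 37C/5% CO2; LiveBLAzer B/G FRET substrate 2 h RT; fluorescence intensity read.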

[13] = qHTS assay to identify small molecule agonists of the androgen receptor (AR) signaling pathway in the presence of an antagonist - cell viability counter screen (AID 1259379); conditions: MDA-kb2 viability, CellTiter-Fluor, 16 h; series mostly up to 92.4 µM; further: nearly all actives have a fitted effect of over 25% in size; further: potency means the concentration at half of the fitted maximal effect
How it was run: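 Cells: MDA-kb2 (MMTV-luc, AR and GR elements), 3,000/well, 5 hr settle. Added: nilutamide 3.0uM final, then compounds (15 conc.). Incubation: 16 hr, 37C, no CO2. Read-out: CellTiter-Fluor, 1 hr, fluorescence.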

[14] = qHTS assay to identify small molecule antagonists of the estrogen receptor alpha (ER-alpha) signaling pathway using the BG1 cell line in the presence of 0.1 nM 17-beta-estradiol - cell viability counter screen (AID 1259241); conditions: VM7Luc4E2 (BG1) viability, CellTiter-Fluor protease, 22 h, 0.1 nM estradiol agonist added; series mostly up to 92.4 µM; further: nearly all actives have a fitted effect of over 40% in size; further: potency means the concentration at half of the fitted maximal effect
How it was run: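 VM7Luc4E2, 4,000 cells/well, phenol red-free medium + 10% charcoal-stripped FBS; 24 hr plating; cpd + 0.1 nM E2 final, 22 hr 37C/5% CO2; CellTiter-Fluor 30 min, fluorescence.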

[15] = target: Estrogen receptor (Homo sapiens) (UniProt P03372); experiment: qHTS assay to identify small molecule antagonists of the estrogen receptor alpha (ER-alpha) signaling pathway using the BG1 cell line in the presence of 0.1 nM 17-beta-estradiol (AID 1259244); conditions: VM7Luc4E2 (BG1) ERE-luciferase, antagonist mode, 0.1 nM E2, 22 h; series mostly up to 92.4 µM; further: nearly all actives have a fitted effect of over 50% in size; further: potency means the concentration at half of the fitted maximal effect
How it was run: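 Cells: VM7Luc4E2, endogenous ER-alpha, 4x ERE-luc stable. Pre-culture 5 d, phenol red-free, charcoal-stripped FBS. Plated 24 h, compound + E2 0.1 nM final, 22 h 37C/5% CO2. Readout ONE-Glo luminescence.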

[16] = qHTS assay to identify small molecule HDAC inhibitors (AID 1259364); conditions: HCT-116 HDAC-Glo I/II luminescence, 2 h; series mostly up to 92.4 µM; further: nearly all actives have a fitted effect of over 45% in size; further: potency means the concentration at half of the fitted maximal effect
How it was run: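 Luminescence from a cell-permeant luminogenic class I/II HDAC substrate reports endogenous deacetylase activity in intact HCT-116 cells treated with compounds for 2 h.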

[17] = qHTS assay to identify small molecule agonists of the sonic hedgehog signaling (Shh) pathway - cell viability counter screen (AID 1259366); conditions: NIH/3T3 Gli1-Luc viability, CellTiter-Fluor, 24 h; series mostly up to 92.4 µM; further: nearly all actives have a fitted effect of over 50% in size; further: potency means the concentration at half of the fitted maximal effect
How it was run: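 Cytotoxicity counter screen run in the same wells as the Shh reporter assay. NIH/3T3 cells carrying a Gli1 response element–driven luciferase were treated with DMSO-dissolved compounds for 24hr, and live-cell protease activity was measured with CellTiter-Fluor.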

[18] = target: Estrogen receptor beta (Homo sapiens) (UniProt Q92731); experiment: qHTS assay to identify small molecule antagonists of the estrogen receptor beta (ER-beta) signaling pathway (AID 1259378; active means well fitted inhibition curve with a large enough effect in the signal ratio in the repeat runs, not every such curve was filed as active; the % refers to the signal ratio; further: potency means the concentration at half of the fitted maximal effect); conditions: ER-beta-UAS-bla HEK293T, beta-lactamase FRET ratio, 16 h; series mostly up to 92.4 µM
How it was run: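 Antagonist mode: compounds added to beta-lactamase reporter HEK293T ER-beta-UAS cells stimulated with E2 (1nM final), 16 hr at 37C. LiveBLAzer B/G FRET substrate, 2 hours room temperature, fluorescence read-out.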

[19] = target: Androgen receptor (Homo sapiens) (UniProt P10275); experiment: qHTS assay to identify small molecule antagonists of the androgen receptor (AR) signaling pathway using the MDA cell line in the presence of 0.5 nM R1881 (AID 1259243); conditions: MDA-kb2 MMTV-luciferase, R1881 0.5 nM, 16 h; series mostly up to 92.4 µM; further: nearly all actives have a fitted effect of over 50% in size; further: potency means the concentration at half of the fitted maximal effect
How it was run: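 Luciferase luminescence is the read-out: compounds are tested for suppressing 0.5 nM R1881-driven MMTV reporter activity in MDA-kb2 cells after 16 hr at 37C.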

[20] = qHTS assay to identify small molecule phospholipidosis (PLD) inducers (AID 1259344; active means well fitted curve in the direction sought with a large enough effect; an effect the other way counts as inactive or inconclusive); conditions: HepG2 phospholipidosis, LipidTOX Red imaging, 24 h; series mostly up to 38.3 µM
How it was run: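 Fluorescent phospholipid staining (LipidTOX Red) measured by automated microscopy in fixed HepG2 cells after 24 h treatment; nuclei counterstained with Hoechst 33342; amiodarone as reference inducer.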

Measured: Potency

Chain of Estrogen receptor (Homo sapiens) (P03372 whole entry, looked up): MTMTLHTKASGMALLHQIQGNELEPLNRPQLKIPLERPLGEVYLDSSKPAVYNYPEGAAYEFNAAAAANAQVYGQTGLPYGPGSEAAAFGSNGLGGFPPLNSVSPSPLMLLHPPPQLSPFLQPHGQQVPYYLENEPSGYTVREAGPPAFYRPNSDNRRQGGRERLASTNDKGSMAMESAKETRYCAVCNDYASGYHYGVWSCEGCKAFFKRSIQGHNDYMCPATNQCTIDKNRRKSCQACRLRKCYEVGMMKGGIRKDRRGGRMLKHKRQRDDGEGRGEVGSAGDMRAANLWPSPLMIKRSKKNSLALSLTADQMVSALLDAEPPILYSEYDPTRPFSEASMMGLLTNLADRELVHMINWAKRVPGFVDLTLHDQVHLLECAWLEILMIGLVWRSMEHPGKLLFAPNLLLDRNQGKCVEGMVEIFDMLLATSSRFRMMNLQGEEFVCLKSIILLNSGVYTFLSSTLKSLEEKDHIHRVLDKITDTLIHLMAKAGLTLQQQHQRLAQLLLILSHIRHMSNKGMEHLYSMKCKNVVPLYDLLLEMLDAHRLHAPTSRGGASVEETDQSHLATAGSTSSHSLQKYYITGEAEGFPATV
Chain of Estrogen receptor beta (Homo sapiens) (Q92731 whole entry, looked up): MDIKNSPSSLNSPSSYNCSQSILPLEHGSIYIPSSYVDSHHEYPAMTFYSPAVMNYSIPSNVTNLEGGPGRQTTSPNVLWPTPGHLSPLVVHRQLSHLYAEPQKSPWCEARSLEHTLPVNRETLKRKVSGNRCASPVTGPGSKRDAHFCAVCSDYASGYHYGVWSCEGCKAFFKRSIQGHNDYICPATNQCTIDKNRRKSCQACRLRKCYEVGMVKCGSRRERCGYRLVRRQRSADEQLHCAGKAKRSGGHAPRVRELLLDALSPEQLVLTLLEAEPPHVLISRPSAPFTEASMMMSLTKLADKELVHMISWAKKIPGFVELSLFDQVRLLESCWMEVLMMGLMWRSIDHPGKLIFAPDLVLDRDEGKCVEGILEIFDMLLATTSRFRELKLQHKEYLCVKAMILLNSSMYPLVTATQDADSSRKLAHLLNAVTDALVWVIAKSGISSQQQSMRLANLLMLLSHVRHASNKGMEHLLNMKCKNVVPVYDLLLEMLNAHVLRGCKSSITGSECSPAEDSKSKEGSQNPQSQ
Chain of Androgen receptor (Homo sapiens) (P10275 whole entry, looked up): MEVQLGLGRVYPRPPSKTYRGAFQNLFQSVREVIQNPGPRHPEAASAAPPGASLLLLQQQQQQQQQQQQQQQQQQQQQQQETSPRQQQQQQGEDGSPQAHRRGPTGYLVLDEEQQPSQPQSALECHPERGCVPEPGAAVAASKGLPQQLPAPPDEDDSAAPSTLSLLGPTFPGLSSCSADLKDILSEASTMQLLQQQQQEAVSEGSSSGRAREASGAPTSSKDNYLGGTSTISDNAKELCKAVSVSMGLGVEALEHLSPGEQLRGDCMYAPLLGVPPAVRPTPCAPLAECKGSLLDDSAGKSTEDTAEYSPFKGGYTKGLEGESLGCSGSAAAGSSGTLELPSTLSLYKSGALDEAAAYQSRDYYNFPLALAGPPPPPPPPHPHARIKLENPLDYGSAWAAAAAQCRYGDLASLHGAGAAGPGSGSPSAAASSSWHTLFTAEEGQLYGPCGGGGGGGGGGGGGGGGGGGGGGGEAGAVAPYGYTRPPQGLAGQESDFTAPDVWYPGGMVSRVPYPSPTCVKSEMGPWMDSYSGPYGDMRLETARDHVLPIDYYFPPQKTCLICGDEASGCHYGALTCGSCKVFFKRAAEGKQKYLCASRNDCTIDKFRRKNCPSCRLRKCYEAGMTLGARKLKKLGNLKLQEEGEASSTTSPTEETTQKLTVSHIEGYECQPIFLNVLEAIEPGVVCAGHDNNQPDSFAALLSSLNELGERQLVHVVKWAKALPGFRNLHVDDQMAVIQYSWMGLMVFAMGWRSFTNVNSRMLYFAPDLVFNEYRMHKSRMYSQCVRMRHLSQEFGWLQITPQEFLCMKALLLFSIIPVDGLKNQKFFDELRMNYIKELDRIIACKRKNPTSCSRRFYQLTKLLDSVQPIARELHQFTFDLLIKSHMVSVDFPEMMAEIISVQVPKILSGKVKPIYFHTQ

CCSCC
active: [9] 57.6 µM | [11] 18.2 µM
not listed: [14] | [15] | [16] | [17] | [18] | [19] | [20]
inactive: all other assays above

NCc1cccc(C2CCN(C(=O)c3ccc(C#Cc4ccccc4F)o3)CC2)c1
active: [1] 49 µM | [2] 54.9 µM | [3] 43.6 µM | [4] 49 µM | [6] 49 µM | [14] 68.6 µM | [15] 68.6 µM | [17] 30.6 µM | [9] 24.3 µM | [11] 6.11 µM | [18] 54.5 µM
inactive: [16]

Oc1ccc(C2(c3ccc(O)c(C4CCCCC4)c3)CCCCC2)cc1C1CCCCC1
active: [1] 38.9 µM | [2] 38.9 µM | [3] 43.6 µM | [7] 43.3 µM | [15] 43.3 µM | [17] 19.3 µM | [9] 21.7 µM | [11] 12.2 µM | [13] 43.3 µM
inactive: [4] | [5] | [16] | [8] | [10]

N#Cc1nc(Cl)c(Cl)c(Cl)c1Cl
inactive: [5] | [6] | [16]
active: [1] 21.9 µM | [2] 1.95 µM | [7] 54.5 µM | [19] 4.86 µM | [17] 5.45 µM | [9] 10.9 µM | [13] 24.3 µM

CC/C=C\C/C=C\C/C=C\CCCCCCCC(=O)OC
inactive: [1] | [2] | [3] | [4] | [6] | [14] | [7] | [15] | [16] | [8]
active: [11] 43.3 µM

CSc1ccc(O)cc1C
inactive: [1] | [2] | [4] | [5] | [6] | [7] | [16] | [8] | [10]
active: [17] 43.3 µM | [9] 27.3 µM | [11] 13.7 µM | [18] 54.5 µM

O=C(NCc1ncc(C(F)(F)F)cc1Cl)c1c(Cl)cccc1Cl
active: [2] 21.9 µM | [19] 54.5 µM | [13] 17.2 µM
not listed: [3] | [7] | [15] | [18] | [20]
inactive: all other assays above

CCn1c2ccccc2c2ccccc21
not listed: [3] | [12] | [14] | [18] | [19] | [20]
inactive: all other assays above

CC(C)=NNC(N)=S
active: [11] 13.7 µM
not listed: [6] | [9] | [18] | [19] | [20]
inactive: all other assays above

CC(C)=CCC[C@H](C)CC=O
not listed: [4] | [12] | [15] | [18] | [19] | [20]
inactive: all other assays above

CC(C)c1ccc2sc3ccccc3c(=O)c2c1
active: [16] 1.72 µM
not listed: [2] | [3] | [8] | [10] | [12] | [13] | [19] | [20]
inactive: all other assays above

Cc1cc(C)c(O)c(C(C)(C)C)c1
not listed: [4] | [14] | [16] | [20]
inactive: all other assays above

CCCOC(=O)c1ccc(O)cc1
active: [2] 21.9 µM | [11] 2.43 µM
not listed: [3] | [12] | [13] | [14] | [16] | [18] | [19]
inactive: all other assays above

Cc1ccc2sc3cccc(C)c3c2c1
active: [19] 8.63 µM
not listed: [1] | [16] | [20]
inactive: all other assays above

CC(O)(c1ccc(Cl)cc1)c1ccc(Cl)cc1
inactive: [5] | [14] | [7] | [16] | [8] | [17] | [12]
active: [2] 24.5 µM | [3] 34.7 µM | [6] 54.9 µM | [11] 43.3 µM
